The record followed here is PubChem BioAssay.

The structures appear in SMILES notation. Calls of active or inactive are those of the source.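 How the source made its calls: active means thallium flux through the channel raised or lowered by more than 3 SD from vehicle-only wells, actives on both sides; inactive means the rest.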

In this assay the test system is F380Y/beta1. Description: BK channel mutant inhibitors and activators – cell-based, U2OS BacMam, thallium flux, beta subunits, selectivity assay, profiling panel (AID 1259406).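 Further: initial slope of Thallos dye fluorescence rise after thallium is added; log ratio against the mean of 0.3% DMSO vehicle wells on the same plate.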 The following applies: U2OS BacMam BK variants, at 30 µM.
Turning to `O=C1N=C(O)CN1N=Cc1ccc(-c2ccc([N+](=O)[O-])cc2)o1`, the log fold change Tl+ flux was 0.16 (active).

For the molecule `CC(=O)O[C@@]12CO[C@@H]1C[C@H](O)[C@@]1(C)C(=O)[C@H](O)C3=C(C)[C@@H](OC(=O)[C@H](O)[C@@H](NC(=O)OC(C)(C)C)c4ccccc4)C[C@](O)([C@@H](OC(=O)c4ccccc4)[C@H]21)C3(C)C`, the log fold change Tl+ flux was -0.0744 (inactive).

In the case of `CC1c2cccc(O)c2C(O)=C2C(=O)[C@]3(O)C(O)=C(C(N)=O)C(=O)[C@@H](N(C)C)[C@@H]3C[C@@H]21` (stereo partly specified), the log fold change Tl+ flux is -0.038 (inactive).

With `CO[C@H]1C=CO[C@@]2(C)Oc3c(C)c(O)c4c(O)c(c(C=NN5CCN(C6CCCC6)CC5)c(O)c4c3C2=O)NC(=O)C(C)=CC=C[C@H](C)[C@H](O)[C@@H](C)[C@@H](O)[C@@H](C)[C@H](OC(C)=O)[C@@H]1C`, the log fold change Tl+ flux is -0.0391 (inactive).

Consider `C=CC1=C(C(=O)O)N2C(=O)[C@@H](NC(=O)C(=NO)c3csc(N)n3)[C@H]2SC1`, for which the log fold change Tl+ flux is 0.00826 (inactive).

For the molecule `C[C@H]1O[C@@H](O[C@H]2[C@@H](O)C[C@H](O[C@H]3[C@@H](O)C[C@H](O[C@H]4CC[C@@]5(C)[C@H](CC[C@@H]6[C@@H]5C[C@@H](O)[C@]5(C)C(C7=CC(=O)OC7)CC[C@]65O)C4)O[C@@H]3C)O[C@@H]2C)C[C@H](O)[C@@H]1O` (stereo partly specified), the log fold change Tl+ flux was 0.0633 (inactive).

Regarding `CON=C(C(=O)N[C@@H]1C(=O)N2C(C(=O)O)=C(COC(N)=O)CS[C@H]12)c1ccco1`, the log fold change Tl+ flux was 0.0158 (inactive).

Turning to `Cc1cc(=O)oc2cc(NC(=O)C3CCC(=O)N3)ccc12` (stereo unspecified), the log fold change Tl+ flux is -0.0136 (inactive).

With `N[C@@H](C(=O)N[C@@H]1C(=O)N2C(C(=O)O)=C(CSc3cn[nH]n3)CS[C@H]12)c1ccc(O)cc1` (tested in a mixture with another compound), the log fold change Tl+ flux is -0.0559 (inactive).

For `CN1CCN2c3ncccc3Cc3ccccc3[C@@H]2C1`, the log fold change Tl+ flux is 0.0391 (inactive).

Take `C=CC[C@@H]1C=C(C)C[C@H](C)C[C@H](OC)[C@H]2O[C@@](O)(C(=O)C(=O)N3CCCC[C@H]3C(=O)O[C@H](/C(C)=C/[C@@H]3CC[C@@H](O)[C@H](OC)C3)[C@H](C)[C@@H](O)CC1=O)[C@H](C)C[C@@H]2OC`: the log fold change Tl+ flux is -0.0137 (inactive).

With `CO[C@H]1C=CO[C@@]2(C)Oc3c(C)c(O)c4c(O)c(c5c(c4c3C2=O)NC2(CCN(CC(C)C)CC2)N=5)=NC(=O)C(C)=CC=C[C@H](C)[C@H](O)[C@@H](C)[C@@H](O)[C@@H](C)[C@H](OC(C)=O)[C@@H]1C`, the log fold change Tl+ flux is -0.0974 (active).

For `CN(C)S(=O)(=O)c1ccc2c(c1)/C(=C\CCN1CCNCC1)c1ccccc1S2`, the log fold change Tl+ flux was -0.0463 (inactive).

Take `C[C@]12C=CC(=O)C=C1CC[C@@H]1[C@@H]2[C@@H](O)C[C@@]2(C)[C@H]1CC[C@]2(O)C(=O)COC(=O)CCC(=O)O`: the log fold change Tl+ flux is 0.0033 (inactive).

For the molecule `CO[C@H]1C=CO[C@@]2(C)Oc3c(C)c(O)c4c(O)c(c5c(nc6cc(C)ccn65)c4c3C2=O)NC(=O)C(C)=CC=C[C@H](C)[C@H](O)[C@@H](C)[C@@H](O)[C@@H](C)[C@H](OC(C)=O)[C@@H]1C`, the log fold change Tl+ flux is -0.224 (active).

As to `CC(C)CC(NC(=O)C(COC(C)(C)C)NC(=O)C(Cc1ccc(O)cc1)NC(=O)C(CO)NC(=O)C(Cc1c[nH]c2ccccc12)NC(=O)C(Cc1cnc[nH]1)NC(=O)C1CCC(=O)N1)C(=O)N[C@@H](CCCN=C(N)N)C(=O)N1CCCC1C(=O)NNC(N)=O` (stereo partly specified), the log fold change Tl+ flux is 0.02 (inactive).

In the case of `CCN(CC)CCOc1ccc(C(=C(Cl)c2ccccc2)c2ccccc2)cc1`, the log fold change Tl+ flux was -0.533 (active).

Consider `CO[C@H]1/C=C/O[C@@]2(C)Oc3c(C)c(O)c4c(O)c(c(C=NN5CCN(C6CCCC6)CC5)c(O)c4c3C2=O)NC(=O)/C(C)=C\C=C\[C@H](C)[C@H](O)[C@@H](C)[C@@H](O)[C@@H](C)[C@H](OC(C)=O)[C@@H]1C`, for which the log fold change Tl+ flux was 0.0885 (inactive).

Regarding `O=C1CN(N=Cc2ccc([N+](=O)[O-])o2)C(=O)N1`, the log fold change Tl+ flux was -0.025 (inactive).

With `C=CC1=C(C(=O)O)N2C(=O)[C@@H](NC(=O)C(=NOCC(=O)O)c3csc(N)n3)[C@H]2SC1`, the log fold change Tl+ flux was -0.0102 (inactive).

Turning to `COCC1=C(C(=O)OC(C)OC(=O)OC(C)C)N2C(=O)[C@@H](NC(=O)C(=NOC)c3csc(N)n3)[C@H]2SC1` (stereo partly specified), the log fold change Tl+ flux was 0.0461 (inactive).
